About 83,000 compounds went through this panel and 20% of them were active in at least one assay; those are over-represented in the sample as a whole.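 Treatment: one concentration, 48 hours, 96-well format. Scoring: percent growth, with anything below 10 considered active.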 A number with no mark means an inactive call. Calls of active or inactive are those of the source.
Legend:
Experiment in all cases: NCI-60 one-dose screen, 48 h (100 = growth as untreated, 0 = no growth, -100 = all killed)
Details in all cases: 10 µM unless noted
NCI-H23 lung = test system: NCI-H23 lung
NCI-H226 lung = test system: NCI-H226 lung
NCI-H322M lung = test system: NCI-H322M lung
HOP-62 NSCLC = test system: HOP-62 NSCLC
NCI-H460 lung = test system: NCI-H460 lung
HOP-92 NSCLC = test system: HOP-92 NSCLC
NCI-H522 lung = test system: NCI-H522 lung
A549/ATCC NSCLC = test system: A549/ATCC NSCLC
786-0 renal = test system: 786-0 renal
COLO 205 colon = test system: COLO 205 colon
DU-145 prostate = test system: DU-145 prostate
K-562 leukemia = test system: K-562 leukemia
MALME-3M melanoma = test system: MALME-3M melanoma
MDA-MB-231 breast = test system: MDA-MB-231 breast
RXF 393 renal = test system: RXF 393 renal
SF-268 CNS = test system: SF-268 CNS
SF-295 CNS = test system: SF-295 CNS
SF-539 CNS = test system: SF-539 CNS
UACC-257 melanoma = test system: UACC-257 melanoma
M14 melanoma = test system: M14 melanoma

COc1ccc2nc3cc(Cl)ccc3c(NCCN)c2c1
growth (NCI-H23 lung): -33.6% (active) | growth (NCI-H226 lung): 31.8% | growth (NCI-H322M lung): -46% (active) | growth (HOP-62 NSCLC): -85.8% (active) | growth (NCI-H460 lung): -71.4% (active) | growth (HOP-92 NSCLC): 70.7% | growth (NCI-H522 lung): -56.6% (active) | growth (A549/ATCC NSCLC): -84.5% (active) | growth (786-0 renal): -88.9% (active) | growth (COLO 205 colon): -83.2% (active) | growth (DU-145 prostate): -94.1% (active) | growth (K-562 leukemia): -64.6% (active) | growth (MALME-3M melanoma): -71% (active) | growth (MDA-MB-231 breast): -71.6% (active) | growth (RXF 393 renal): -85.9% (active) | growth (SF-268 CNS): -53.7% (active) | growth (SF-295 CNS): -92.3% (active) | growth (SF-539 CNS): -72% (active) | growth (UACC-257 melanoma): 101% | growth (M14 melanoma): -74.7% (active)

Oc1c(I)cc(-c2nc3ccccc3s2)cc1CN(Cc1ccccn1)Cc1ccccn1
growth (NCI-H23 lung): 18.3% | growth (NCI-H226 lung): 10.5% | growth (NCI-H322M lung): 15.9% | growth (HOP-62 NSCLC): 15.7% | growth (NCI-H460 lung): 1.59% (active) | growth (HOP-92 NSCLC): 0.23% (active) | growth (NCI-H522 lung): 4.12% (active) | growth (A549/ATCC NSCLC): 4.74% (active) | growth (786-0 renal): 2.78% (active) | growth (COLO 205 colon): 14.3% | growth (DU-145 prostate): 28.1% | growth (K-562 leukemia): 13.1% | growth (MALME-3M melanoma): 11.5% | growth (MDA-MB-231 breast): 34.9% | growth (RXF 393 renal): 33.3% | growth (SF-268 CNS): 20.8% | growth (SF-295 CNS): 18.5% | growth (SF-539 CNS): 4.13% (active) | growth (UACC-257 melanoma): 0.435% (active) | growth (M14 melanoma): -27.5% (active)

NC(CSC(c1ccccc1)(c1ccccc1)c1ccc2c(c1)OCO2)C(=O)O (stereo not given)
growth (NCI-H23 lung): 14.6% | growth (NCI-H226 lung): 75% | growth (NCI-H322M lung): 26.6% | growth (HOP-62 NSCLC): 55.3% | growth (NCI-H460 lung): 7.27% (active) | growth (HOP-92 NSCLC): 10.9% | growth (NCI-H522 lung): -20.9% (active) | growth (A549/ATCC NSCLC): 18.5% | growth (786-0 renal): 51.1% | growth (COLO 205 colon): -32% (active) | growth (DU-145 prostate): -26.3% (active) | growth (K-562 leukemia): 8.25% (active) | growth (MALME-3M melanoma): 47.6% | growth (MDA-MB-231 breast): 19.8% | growth (RXF 393 renal): -5.81% (active) | growth (SF-268 CNS): 38.8% | growth (SF-295 CNS): -27.6% (active) | growth (SF-539 CNS): 13.4% | growth (UACC-257 melanoma): 32.6% | growth (M14 melanoma): -19.4% (active)

NC(=O)OCCn1cc(-c2nc(-c3c[nH]c4ncccc34)cs2)c2ccccc21
growth (NCI-H23 lung): 63.3% | growth (NCI-H226 lung): 53% | growth (NCI-H322M lung): 65.9% | growth (HOP-62 NSCLC): 39.2% | growth (NCI-H460 lung): 17.8% | growth (HOP-92 NSCLC): 49.1% | growth (NCI-H522 lung): 5.49% (active) | growth (A549/ATCC NSCLC): 36.9% | growth (786-0 renal): 42.9% | growth (COLO 205 colon): 4.32% (active) | growth (DU-145 prostate): 64.9% | growth (K-562 leukemia): 11.8% | growth (MALME-3M melanoma): 62.4% | growth (MDA-MB-231 breast): 49.7% | growth (RXF 393 renal): 46.3% | growth (SF-268 CNS): 50% | growth (SF-295 CNS): 25.5% | growth (SF-539 CNS): 33.8% | growth (UACC-257 melanoma): 60.5% | growth (M14 melanoma): 11.8%

COc1ccc(-c2cc(-c3ccc(OC)cc3)nc(NCCCNc3ccnc4cc(Cl)ccc34)n2)cc1
growth (NCI-H23 lung): 81.3% | growth (NCI-H226 lung): 70.5% | growth (NCI-H322M lung): 98.4% | growth (HOP-62 NSCLC): 87.4% | growth (NCI-H460 lung): -39.5% (active) | growth (HOP-92 NSCLC): 55.9% | growth (NCI-H522 lung): 87.4% | growth (A549/ATCC NSCLC): 17.8% | growth (786-0 renal): -88.6% (active) | growth (COLO 205 colon): 2.44% (active) | growth (DU-145 prostate): -2.21% (active) | growth (K-562 leukemia): -14.3% (active) | growth (MALME-3M melanoma): -75.6% (active) | growth (MDA-MB-231 breast): 76.7% | growth (RXF 393 renal): 24.2% | growth (SF-268 CNS): 85.3% | growth (SF-295 CNS): 83.8% | growth (SF-539 CNS): 63.4% | growth (UACC-257 melanoma): 46.2% | growth (M14 melanoma): 33.3%

O=C(Nc1cccc(NC(=O)C2CCCCC2)c1)c1ccccn1
growth (NCI-H23 lung): 88.3% | growth (NCI-H226 lung): 106% | growth (NCI-H322M lung): 89.2% | growth (HOP-62 NSCLC): 100% | growth (NCI-H460 lung): 114% | growth (HOP-92 NSCLC): 112% | growth (NCI-H522 lung): 89.9% | growth (A549/ATCC NSCLC): 102% | growth (786-0 renal): 95% | growth (COLO 205 colon): 117% | growth (DU-145 prostate): 103% | growth (K-562 leukemia): 85.2% | growth (MALME-3M melanoma): 91% | growth (MDA-MB-231 breast): 104% | growth (RXF 393 renal): 125% | growth (SF-268 CNS): 95.7% | growth (SF-295 CNS): 97.9% | growth (SF-539 CNS): 98.1% | growth (UACC-257 melanoma): 108% | growth (M14 melanoma): 91.7%

CC[C@@H](c1ccc2cc(OC)ccc2c1)C(C)(C)C(=O)F
growth (NCI-H23 lung): 93.4% | growth (NCI-H226 lung): 103% | growth (NCI-H322M lung): 124% | growth (HOP-62 NSCLC): 90.8% | growth (NCI-H460 lung): 106% | growth (HOP-92 NSCLC): 95.1% | growth (NCI-H522 lung): 104% | growth (A549/ATCC NSCLC): 92.5% | growth (786-0 renal): 109% | growth (COLO 205 colon): 90.2% | growth (DU-145 prostate): 104% | growth (K-562 leukemia): 104% | growth (MALME-3M melanoma): 97.1% | growth (MDA-MB-231 breast): 106% | growth (RXF 393 renal): 98.6% | growth (SF-268 CNS): 113% | growth (SF-295 CNS): 98.7% | growth (SF-539 CNS): 103% | growth (UACC-257 melanoma): -0.544% (active) | growth (M14 melanoma): 99.2%
